Among the data in PMC7862700, “An all-to-all approach to the identification of sequence-specific readers for epigenetic DNA modifications on cytosine” are binding signal values, retold here.

What all share (assay): DAPPL (digital affinity profiling via proximity ligation, sequencing); 10 mM Tris-HCl pH 7.5, 50 mM NaCl, 1 mM DTT, 4% glycerol, room temperature, 30 min; GST-TFs on glutathione beads, 16-mer random dsDNA library, 0.1% formaldehyde crosslink after washing; high values mean tight binding
Experiment [1] deals with T1, FLI1 (Homo sapiens, UniProt Q01543 1-452).
T1 sequence: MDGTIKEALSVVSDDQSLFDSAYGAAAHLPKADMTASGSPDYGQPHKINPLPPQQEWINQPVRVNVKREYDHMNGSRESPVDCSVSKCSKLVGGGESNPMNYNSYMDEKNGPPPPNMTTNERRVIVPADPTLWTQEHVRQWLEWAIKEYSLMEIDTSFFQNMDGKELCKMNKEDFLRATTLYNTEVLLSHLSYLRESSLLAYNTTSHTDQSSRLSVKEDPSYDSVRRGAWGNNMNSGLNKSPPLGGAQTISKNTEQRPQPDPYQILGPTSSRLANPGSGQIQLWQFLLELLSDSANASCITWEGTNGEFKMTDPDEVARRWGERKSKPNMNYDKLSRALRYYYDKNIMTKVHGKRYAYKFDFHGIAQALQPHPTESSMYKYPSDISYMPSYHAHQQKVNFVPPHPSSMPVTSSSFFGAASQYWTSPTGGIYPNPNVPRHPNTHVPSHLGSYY
The note with it: protein: recombinant; tags: N-terminal GST; dsDNA, one strand shown. The gist of the method: (§1)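 Sequencing on an Illumina NextSeq500 followed washing, crosslinking with 0.1% formaldehyde, proximity ligation (BsaI/T4 ligase, 1 h, 37 °C) and PCR amplification of pools that had been incubated for 30 min at room temperature with 200 nmole of a random double-stranded 16-mer DNA library in Tris/NaCl/DTT/glycerol buffer. Each pool held DNA-barcoded human transcription factors, expressed in yeast as GST fusions and captured on glutathione beads, plus a tag-only sample. Binding signal is a hexamer's read frequency for a factor divided by its frequency in the tag-only sample.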

The target of experiment [2] is T2, ELK1 (Homo sapiens, UniProt P19419 1-428).
T2 sequence: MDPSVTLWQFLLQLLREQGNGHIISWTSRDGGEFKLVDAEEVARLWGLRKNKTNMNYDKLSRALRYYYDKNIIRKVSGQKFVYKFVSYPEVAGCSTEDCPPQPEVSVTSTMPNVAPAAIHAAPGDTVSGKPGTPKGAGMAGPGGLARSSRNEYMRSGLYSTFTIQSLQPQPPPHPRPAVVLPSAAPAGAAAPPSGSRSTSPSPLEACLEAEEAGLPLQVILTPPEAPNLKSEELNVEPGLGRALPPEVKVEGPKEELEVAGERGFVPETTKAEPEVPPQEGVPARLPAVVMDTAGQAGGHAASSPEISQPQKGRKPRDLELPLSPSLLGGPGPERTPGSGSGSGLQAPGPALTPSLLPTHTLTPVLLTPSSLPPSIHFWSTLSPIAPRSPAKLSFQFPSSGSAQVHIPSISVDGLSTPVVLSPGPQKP
The conditions noted are these: protein: recombinant; tags: N-terminal GST; dsDNA, one strand shown. The gist of the method: as §1

The target of experiment [3] is T3, GABPA (Homo sapiens, UniProt Q06546 1-454).
T3 sequence: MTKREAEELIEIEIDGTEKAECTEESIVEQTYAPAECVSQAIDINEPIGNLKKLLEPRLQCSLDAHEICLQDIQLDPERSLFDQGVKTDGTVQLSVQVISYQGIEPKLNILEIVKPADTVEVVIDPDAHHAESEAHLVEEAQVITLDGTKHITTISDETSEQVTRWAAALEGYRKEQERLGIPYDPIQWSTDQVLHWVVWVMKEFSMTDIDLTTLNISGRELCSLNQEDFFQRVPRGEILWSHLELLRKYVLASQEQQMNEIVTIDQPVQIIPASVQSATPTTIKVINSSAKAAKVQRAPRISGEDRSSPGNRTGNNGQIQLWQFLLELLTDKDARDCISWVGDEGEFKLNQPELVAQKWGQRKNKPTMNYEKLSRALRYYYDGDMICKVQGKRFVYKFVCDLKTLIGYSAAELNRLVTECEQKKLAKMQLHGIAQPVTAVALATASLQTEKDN
The conditions noted are these: protein: recombinant; tags: N-terminal GST; dsDNA, one strand shown. The gist of the method:
as §1

For experiment [4], the target named is T4, ERG (Homo sapiens, UniProt P11308 1-479).
T4 sequence: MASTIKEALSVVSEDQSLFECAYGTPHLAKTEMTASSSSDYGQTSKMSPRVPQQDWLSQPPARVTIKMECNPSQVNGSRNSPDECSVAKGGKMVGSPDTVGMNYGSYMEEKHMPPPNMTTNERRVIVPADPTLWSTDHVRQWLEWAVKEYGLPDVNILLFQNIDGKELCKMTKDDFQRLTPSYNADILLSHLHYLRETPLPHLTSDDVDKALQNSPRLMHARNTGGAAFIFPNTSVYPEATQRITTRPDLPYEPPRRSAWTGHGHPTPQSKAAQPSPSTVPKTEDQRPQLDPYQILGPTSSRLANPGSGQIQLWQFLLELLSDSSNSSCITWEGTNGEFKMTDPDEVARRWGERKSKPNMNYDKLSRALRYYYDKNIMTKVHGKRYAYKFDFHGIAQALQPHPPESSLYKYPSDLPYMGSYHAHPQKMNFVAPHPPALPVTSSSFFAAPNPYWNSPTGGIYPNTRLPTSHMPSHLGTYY
The conditions noted are these: protein: recombinant; tags: N-terminal GST; dsDNA, one strand shown. The gist of the method:
as §1

Experiment [5] addresses ELF1 (Homo sapiens, UniProt P32519 1-619). The note with it: protein: recombinant; tags: N-terminal GST; dsDNA, one strand shown. The gist of the method:
as §1

Experiment [6] concerns the target T5, EHF (Homo sapiens, UniProt Q9NZC4 1-300).
T5 sequence: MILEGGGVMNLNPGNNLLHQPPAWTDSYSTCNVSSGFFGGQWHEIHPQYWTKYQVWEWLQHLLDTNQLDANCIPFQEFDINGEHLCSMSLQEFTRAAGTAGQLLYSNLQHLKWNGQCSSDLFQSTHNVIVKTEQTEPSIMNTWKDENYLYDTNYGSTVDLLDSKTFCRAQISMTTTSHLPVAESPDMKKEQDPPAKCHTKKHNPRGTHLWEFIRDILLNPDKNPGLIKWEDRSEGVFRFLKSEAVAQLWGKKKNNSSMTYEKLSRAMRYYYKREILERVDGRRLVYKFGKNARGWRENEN
The note with it: protein: recombinant; tags: N-terminal GST; dsDNA, one strand shown. The gist of the method:
as §1

In experiment [7] the target is SPI1 (Homo sapiens, UniProt P17947 1-270). The conditions noted are these: protein: recombinant; tags: N-terminal GST; dsDNA, one strand shown. The gist of the method: as §1
The target in experiment [8] is T6, ELK3 (Homo sapiens, UniProt P41970 1-407).
T6 sequence: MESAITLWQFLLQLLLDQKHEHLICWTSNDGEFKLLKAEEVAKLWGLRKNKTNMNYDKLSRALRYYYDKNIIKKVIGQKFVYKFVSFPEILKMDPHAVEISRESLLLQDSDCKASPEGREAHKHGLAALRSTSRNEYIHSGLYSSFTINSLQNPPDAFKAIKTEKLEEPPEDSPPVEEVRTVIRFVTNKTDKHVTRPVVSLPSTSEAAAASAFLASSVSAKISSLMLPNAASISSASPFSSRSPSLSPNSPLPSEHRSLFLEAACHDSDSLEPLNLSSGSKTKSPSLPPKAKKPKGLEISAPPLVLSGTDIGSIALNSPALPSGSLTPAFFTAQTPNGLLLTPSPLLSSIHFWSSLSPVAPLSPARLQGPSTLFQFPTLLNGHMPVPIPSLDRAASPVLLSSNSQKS
The note with it: protein: recombinant; tags: N-terminal GST; dsDNA, one strand shown. The gist of the method: as §1

The target of experiment [9] is T7, FEV (Homo sapiens, UniProt Q99581 1-238).
T7 sequence: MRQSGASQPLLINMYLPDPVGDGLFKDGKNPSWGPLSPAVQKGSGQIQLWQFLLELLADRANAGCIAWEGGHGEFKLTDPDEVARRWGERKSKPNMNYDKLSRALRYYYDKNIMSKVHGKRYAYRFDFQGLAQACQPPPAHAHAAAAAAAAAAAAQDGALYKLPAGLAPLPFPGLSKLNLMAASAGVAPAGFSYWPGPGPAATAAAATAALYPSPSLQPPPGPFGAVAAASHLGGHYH
The conditions noted are these: protein: recombinant; tags: N-terminal GST; dsDNA, one strand shown. The gist of the method:
as §1

Experiment [10] deals with ETV5 (Homo sapiens, UniProt P41161 1-510). The note with it: protein: recombinant; tags: N-terminal GST; dsDNA, one strand shown. The gist of the method:
as §1

Experiment [11] deals with HSF1 (Homo sapiens, UniProt Q00613 1-529). The conditions noted are these: protein: recombinant; tags: N-terminal GST; chain copies: 3; dsDNA, one strand shown. The gist of the method: as §1
The target of experiment [12] is T8, SPIC (Homo sapiens, UniProt Q8N5J4 1-248).
T8 sequence: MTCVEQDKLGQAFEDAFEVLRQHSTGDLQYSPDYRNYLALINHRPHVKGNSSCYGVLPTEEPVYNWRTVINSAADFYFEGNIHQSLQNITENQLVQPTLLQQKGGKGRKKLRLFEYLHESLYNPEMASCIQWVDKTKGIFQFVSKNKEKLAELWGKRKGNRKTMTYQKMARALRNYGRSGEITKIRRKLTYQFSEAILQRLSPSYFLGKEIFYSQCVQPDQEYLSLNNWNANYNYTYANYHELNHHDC
The conditions noted are these: protein: recombinant; tags: N-terminal GST; dsDNA, one strand shown. The gist of the method: as §1

The target of experiment [13] is ELF4 (Homo sapiens, UniProt Q99607 1-663). The note with it: protein: recombinant; tags: N-terminal GST; dsDNA, one strand shown. The gist of the method:
as §1

Experiment [14] concerns the target T9, ELK4 (Homo sapiens, UniProt P28324-2 1-405).
T9 sequence: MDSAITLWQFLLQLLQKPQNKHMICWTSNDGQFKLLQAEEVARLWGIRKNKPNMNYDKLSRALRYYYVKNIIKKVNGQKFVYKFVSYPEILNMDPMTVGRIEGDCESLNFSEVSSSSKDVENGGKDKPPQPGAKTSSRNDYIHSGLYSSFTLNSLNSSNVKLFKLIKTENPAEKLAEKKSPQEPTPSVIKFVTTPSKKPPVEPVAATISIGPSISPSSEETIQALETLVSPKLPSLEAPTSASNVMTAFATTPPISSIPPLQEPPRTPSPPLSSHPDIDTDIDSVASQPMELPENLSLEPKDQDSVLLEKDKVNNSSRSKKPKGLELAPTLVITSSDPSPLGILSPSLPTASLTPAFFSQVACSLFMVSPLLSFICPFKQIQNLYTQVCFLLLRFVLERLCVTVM
The note with it: protein: recombinant; tags: N-terminal GST; dsDNA, one strand shown. The gist of the method: as §1

Experiment [15] deals with T10, ETV2 (Homo sapiens, UniProt O00321 1-342).
T10 sequence: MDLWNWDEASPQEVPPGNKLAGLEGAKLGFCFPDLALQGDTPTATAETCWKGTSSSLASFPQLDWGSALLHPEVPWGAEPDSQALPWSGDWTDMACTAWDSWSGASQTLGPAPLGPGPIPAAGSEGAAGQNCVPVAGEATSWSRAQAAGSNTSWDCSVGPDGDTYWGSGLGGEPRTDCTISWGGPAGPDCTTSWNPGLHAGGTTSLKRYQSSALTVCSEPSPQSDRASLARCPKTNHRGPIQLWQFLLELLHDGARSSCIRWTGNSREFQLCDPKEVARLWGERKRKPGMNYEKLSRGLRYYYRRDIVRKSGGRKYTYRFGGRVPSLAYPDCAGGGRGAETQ
The note with it: protein: recombinant; tags: N-terminal GST; dsDNA, one strand shown. The gist of the method: as §1

Experiment [16] concerns the target T11, ELF3 (Homo sapiens, UniProt P78545 1-371).
T11 sequence: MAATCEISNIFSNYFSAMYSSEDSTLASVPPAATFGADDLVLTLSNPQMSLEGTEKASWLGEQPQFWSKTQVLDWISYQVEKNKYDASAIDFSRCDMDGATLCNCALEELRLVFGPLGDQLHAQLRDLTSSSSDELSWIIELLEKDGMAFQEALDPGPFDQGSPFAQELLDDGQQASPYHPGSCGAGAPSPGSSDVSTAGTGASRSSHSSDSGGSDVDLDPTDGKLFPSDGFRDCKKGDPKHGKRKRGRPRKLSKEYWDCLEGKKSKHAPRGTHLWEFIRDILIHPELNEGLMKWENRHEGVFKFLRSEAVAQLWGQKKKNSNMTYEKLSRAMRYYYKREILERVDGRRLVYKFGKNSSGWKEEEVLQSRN
The note with it: protein: recombinant; tags: N-terminal GST; dsDNA, one strand shown. The gist of the method: as §1

Experiment [17] concerns the target CRX (Homo sapiens, UniProt O43186 1-299). The conditions noted are these: protein: recombinant; tags: N-terminal GST; dsDNA, one strand shown. The gist of the method: as §1
Experiment [18] deals with ETV1 (Homo sapiens, UniProt P50549 1-477). The conditions noted are these: protein: recombinant; tags: N-terminal GST; dsDNA, one strand shown. The gist of the method:
as §1

CRX, sequence (O43186 whole entry): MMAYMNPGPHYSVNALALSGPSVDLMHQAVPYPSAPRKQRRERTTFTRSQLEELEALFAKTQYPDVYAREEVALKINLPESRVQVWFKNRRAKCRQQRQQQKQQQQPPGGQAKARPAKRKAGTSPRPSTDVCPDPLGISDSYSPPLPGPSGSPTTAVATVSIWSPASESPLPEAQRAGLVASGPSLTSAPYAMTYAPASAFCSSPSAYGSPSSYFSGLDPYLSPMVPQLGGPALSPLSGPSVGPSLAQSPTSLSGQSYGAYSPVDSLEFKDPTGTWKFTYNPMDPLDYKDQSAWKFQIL
HSF1, sequence (Q00613 whole entry): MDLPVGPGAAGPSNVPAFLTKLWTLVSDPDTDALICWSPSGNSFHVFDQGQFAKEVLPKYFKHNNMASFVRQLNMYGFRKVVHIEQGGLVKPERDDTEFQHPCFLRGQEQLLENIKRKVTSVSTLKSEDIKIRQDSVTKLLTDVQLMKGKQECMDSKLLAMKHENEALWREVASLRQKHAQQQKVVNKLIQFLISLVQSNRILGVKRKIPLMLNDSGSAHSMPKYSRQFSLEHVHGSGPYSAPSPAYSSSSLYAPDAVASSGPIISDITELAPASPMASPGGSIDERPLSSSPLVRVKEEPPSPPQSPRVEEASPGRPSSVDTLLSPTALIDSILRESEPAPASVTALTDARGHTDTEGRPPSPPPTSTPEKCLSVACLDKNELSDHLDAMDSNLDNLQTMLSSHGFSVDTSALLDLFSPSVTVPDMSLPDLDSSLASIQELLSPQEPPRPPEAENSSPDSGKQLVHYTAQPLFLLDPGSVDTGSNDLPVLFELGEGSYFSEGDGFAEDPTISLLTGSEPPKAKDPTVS
ELF1, sequence (P32519 whole entry): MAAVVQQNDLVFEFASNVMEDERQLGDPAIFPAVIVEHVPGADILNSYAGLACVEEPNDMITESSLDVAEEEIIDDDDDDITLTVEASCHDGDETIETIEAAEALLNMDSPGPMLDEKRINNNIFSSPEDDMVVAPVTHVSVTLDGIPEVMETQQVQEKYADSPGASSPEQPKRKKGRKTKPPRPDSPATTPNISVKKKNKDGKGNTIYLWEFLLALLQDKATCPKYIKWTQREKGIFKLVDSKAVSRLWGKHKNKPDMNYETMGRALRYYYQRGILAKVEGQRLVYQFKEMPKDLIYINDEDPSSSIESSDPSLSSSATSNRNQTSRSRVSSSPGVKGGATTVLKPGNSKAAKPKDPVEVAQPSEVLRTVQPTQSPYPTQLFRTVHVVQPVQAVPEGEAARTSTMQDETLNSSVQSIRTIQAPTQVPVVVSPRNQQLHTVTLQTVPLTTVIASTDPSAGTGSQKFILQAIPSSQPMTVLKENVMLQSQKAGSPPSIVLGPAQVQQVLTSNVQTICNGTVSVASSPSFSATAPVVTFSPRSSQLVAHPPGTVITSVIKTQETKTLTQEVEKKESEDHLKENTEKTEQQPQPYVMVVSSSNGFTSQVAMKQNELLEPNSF
ETV1, sequence (P50549 whole entry): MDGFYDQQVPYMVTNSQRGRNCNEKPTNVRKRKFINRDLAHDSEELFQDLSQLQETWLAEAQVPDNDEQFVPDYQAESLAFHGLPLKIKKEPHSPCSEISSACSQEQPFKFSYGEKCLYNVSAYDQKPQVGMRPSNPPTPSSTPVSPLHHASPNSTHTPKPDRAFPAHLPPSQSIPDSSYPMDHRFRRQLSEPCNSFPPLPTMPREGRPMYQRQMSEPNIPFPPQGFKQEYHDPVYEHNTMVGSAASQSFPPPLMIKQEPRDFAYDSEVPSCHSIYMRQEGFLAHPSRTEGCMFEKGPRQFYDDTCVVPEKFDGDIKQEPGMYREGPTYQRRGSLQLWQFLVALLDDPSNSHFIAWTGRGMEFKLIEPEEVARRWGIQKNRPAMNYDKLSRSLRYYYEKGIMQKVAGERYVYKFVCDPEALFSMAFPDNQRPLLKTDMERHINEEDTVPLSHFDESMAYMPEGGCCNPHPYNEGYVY
ELF4, sequence (Q99607 whole entry): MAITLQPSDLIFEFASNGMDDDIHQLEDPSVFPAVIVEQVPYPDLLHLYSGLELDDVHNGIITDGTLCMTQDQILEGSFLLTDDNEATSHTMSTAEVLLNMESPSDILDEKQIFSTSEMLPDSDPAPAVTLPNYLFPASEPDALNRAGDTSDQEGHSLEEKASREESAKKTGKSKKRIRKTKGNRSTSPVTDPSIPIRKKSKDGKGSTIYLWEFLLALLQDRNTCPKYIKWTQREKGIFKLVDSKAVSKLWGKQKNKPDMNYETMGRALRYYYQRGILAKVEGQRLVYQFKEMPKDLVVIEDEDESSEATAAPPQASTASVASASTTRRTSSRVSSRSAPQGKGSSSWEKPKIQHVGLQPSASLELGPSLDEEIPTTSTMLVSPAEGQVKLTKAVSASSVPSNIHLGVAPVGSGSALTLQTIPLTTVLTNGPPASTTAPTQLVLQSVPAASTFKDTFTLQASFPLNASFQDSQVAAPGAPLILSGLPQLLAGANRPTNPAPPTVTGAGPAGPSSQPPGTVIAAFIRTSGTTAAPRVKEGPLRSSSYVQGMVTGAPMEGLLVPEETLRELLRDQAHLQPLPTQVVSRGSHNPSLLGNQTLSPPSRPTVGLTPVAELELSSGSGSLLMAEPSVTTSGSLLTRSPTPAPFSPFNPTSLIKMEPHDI
ETV5, sequence (P41161 whole entry): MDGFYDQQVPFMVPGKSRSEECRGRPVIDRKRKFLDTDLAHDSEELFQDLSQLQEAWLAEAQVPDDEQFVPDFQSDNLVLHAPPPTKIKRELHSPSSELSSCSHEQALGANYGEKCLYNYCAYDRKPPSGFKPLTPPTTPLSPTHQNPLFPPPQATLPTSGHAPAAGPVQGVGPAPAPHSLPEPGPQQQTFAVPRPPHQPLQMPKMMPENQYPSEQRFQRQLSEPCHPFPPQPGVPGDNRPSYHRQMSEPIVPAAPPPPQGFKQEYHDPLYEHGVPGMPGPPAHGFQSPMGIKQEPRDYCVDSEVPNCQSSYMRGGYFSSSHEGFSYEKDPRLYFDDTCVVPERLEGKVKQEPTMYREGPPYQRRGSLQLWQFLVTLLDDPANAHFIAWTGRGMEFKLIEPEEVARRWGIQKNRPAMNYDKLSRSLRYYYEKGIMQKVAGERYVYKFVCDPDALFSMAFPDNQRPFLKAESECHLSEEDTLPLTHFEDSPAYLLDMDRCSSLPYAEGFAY

On to ACGTAA, for which the binding signal in experiment [1] is 1.07 fold enrichment (6-mer frequency, TF over GST control); in experiment [2], 1.2 fold enrichment (6-mer frequency, TF over GST control); in experiment [3], 1.17 fold enrichment (6-mer frequency, TF over GST control); in [4] it was 1.03 fold enrichment (6-mer frequency, TF over GST control); in experiment [5], 1.07 fold enrichment (6-mer frequency, TF over GST control); in [6], 1.04 fold enrichment (6-mer frequency, TF over GST control). Moreover, the binding signal in experiment [7] was 1.05 fold enrichment (6-mer frequency, TF over GST control); in experiment [8] it was 1.15 fold enrichment (6-mer frequency, TF over GST control); in experiment [9], 1.07 fold enrichment (6-mer frequency, TF over GST control); in experiment [10], 1.16 fold enrichment (6-mer frequency, TF over GST control); in experiment [11] it was 1.17 fold enrichment (6-mer frequency, TF over GST control); in [12] it was 1.12 fold enrichment (6-mer frequency, TF over GST control). Also, the binding signal is 1.14 fold enrichment (6-mer frequency, TF over GST control) in [13]; 1.12 fold enrichment (6-mer frequency, TF over GST control) in experiment [14]; 1.12 fold enrichment (6-mer frequency, TF over GST control) in experiment [15]; 1.07 fold enrichment (6-mer frequency, TF over GST control) in experiment [16]; 1.27 fold enrichment (6-mer frequency, TF over GST control) in experiment [17]; 1.12 fold enrichment (6-mer frequency, TF over GST control) in [18].
